From PubChem BioAssay (NCI)
Compounds without any hit were thinned out: in the full panel of roughly 79,000, 15% have a hit. Unmarked numbers belong to inactive results. Calls of active or inactive are those of the source. Cut-off read from the data, not from the text of the source: active = growth inhibition above about 70%; inactive = the rest.

Test: NCI Yeast Anticancer Drug Screen. Data for the sgs1 strain (AID 173);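 note: 0% = growth of vehicle-only control cultures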
Settings: S. cerevisiae sgs1 mutant, at 11.0 µM, stronger effect = higher value
Procedure, shortened: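 Relative growth inhibition, referenced to vehicle, was determined in a yeast strain with a defined alteration affecting DNA damage repair or cell cycle control after compound exposure.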

| Compound | growth inhibition |
| --- | --- |
| CCOP(=O)(OCC)C(Cc1ccccc1)N=C(c1ccccc1)c1ccccc1 (centres undefined) | 15% |
| CCc1ncnc2cc(OCC3CO3)c(OC)cc12 (centres undefined) | 70% (active) |
| CCOC(=O)[C@H]1Nc2ccccc2C2c3ccccc3CC21 (some centres undefined) | 41% |
| O=CNc1ccc2c(c1)C(=O)c1ccccc1-2 | 6% |
| CCOc1ccc2c(c1)c(CC(=O)O)cn2C | 21% |
| OC1CSCCCSCCSCCCSC1 | -10% |
| N#Cc1c(N)[nH]c2ccc(Sc3ccccc3)cc12 | 23% |
| Cc1ccc(-c2ccc(Nc3c4ccccc4nc4ccccc34)cc2)cn1 | 44% |
| c1ccc2c(c1)NC(NC1Nc3ccccc3N1)N2 | 9% |
| OC(COc1cccc2ccccc12)CN1CCOCC1 (centres undefined) | 61% |
| CCC/C(Cl)=N\OC(=O)Nc1ccc(Br)cc1 | 94% (active) |
| COc1ccc(/C=C2\SC(=S)N(/C=C/c3nc4ccccc4[nH]c3=O)C2=O)cc1OC | 43% |
| O=C(NNc1ccnc2cc(Cl)ccc12)/C(=C\c1ccccc1Cl)NC(=O)c1ccccc1 | 13% |
| CSC1=NNC(SC)=NN1 | 8% |
| Cc1c(C2=C(Br)C(=O)N(C)C2=O)c(=O)n(C)c(=O)n1C | 22% |
| NCCNc1ccc(NCCN)c2c1C(=O)c1c(O)ccc(O)c1C2=O | 40% |
| Cn1c(=O)c(-c2ccccc2)c(N=[N+]=[N-])c2ccccc21 | 13% |
| CCCCCCCCCCCCCCCCCCOCC(O)COP(=O)(O)OCC1OC(n2cc(F)c(=O)[nH]c2=O)CC1O (centres undefined) | 81% (active) |
| CCS(=O)(=O)c1ccc(/C=C/C=N/NC(=S)NCC(C)C)cc1 | -24% |
| CCC(=O)Oc1c(Cl)cc(Cl)c2ccccc12 | 2% |

| Compound | growth inhibition |
| --- | --- |
| COc1cc2c3c(cccc3c1)C(=O)N(CCN(C)C)C2=O | -22% |
| CN(C)c1ccc(C(C#N)=C(C#N)C#N)cc1 | -3% |
| O=C(CCCN1CCC2(CC1)CC(=O)N(N1CCCCCC1)C2=O)c1ccc(F)cc1 | 65% |
| O=C1C2C(C(=O)N1c1ccc(OCc3ccccc3)cc1)C1c3ccccc3C2C2CCCCN21 (centres undefined) | -2% |
| CCN(CC)CCC(=O)c1ccc(Oc2ccc(F)cc2)cc1 | 11% |
| O=Nc1c(NO)ccc2nn(-c3ccccc3)nc12 | 98% (active) |
| CC(=O)SCCC[Si](C)(C)CCCSC(C)=O | 4% |
| O=C(O)C1CCCCC1c1c2ccc(=O)c(O)c-2oc2c(O)c(O)ccc12 (centres undefined) | -16% |
| Cc1ccc(NN(NC(=O)OC(C)C)C(=O)OC(C)C)cc1 | 5% |
| O=C1c2ccccc2C(=O)c2cc(CBr)ccc21 | 23% |
| Cc1c(C(Cc2ccccc2N(C)C(=O)/C=C\C(=O)O)c2c[nH]c3ccccc23)c2ccccc2n1C (centres undefined) | -3% |
| CC(C)/C(Cl)=N\OC(=O)Nc1ccc(F)cc1 | 13% |
| O=C1OC(=O)C2CCCC3CCCC1C32 (centres undefined) | 93% (active) |
| CCOC(=O)C(NC(=O)c1ccccc1)(N1CCN(c2cc3c(cc2F)c(=O)c(C(=O)O)cn3C2CC2)CC1)C(F)(F)F (centres undefined) | 3% |
| COc1ccc(NC(=S)N/N=C(\c2ccccc2)c2ccccn2)cc1 | 0% |
| C=CCC1=C(C)C(OC(=O)/C=C/c2ccccc2)CC1=O (centres undefined) | 6% |
| NNc1c(F)c(F)cc(F)c1F | 18% |
| COP(=O)(OC)/C(=C\C1=CN(C(c2ccccc2)(c2ccccc2)c2ccccc2)CN1)NC=O | 12% |
| COC(=O)c1cc(-c2ccc(C)cc2)[nH]c(=O)c1C#N | -1% |
